In PubChem BioAssay (NCATS):
Results filed as inconclusive are left out. The source made the active and inactive calls. Unless noted, the call rests on the fitted dose curve; in most records, active means well fitted curve in the direction sought with a large enough effect; inconclusive means small, poorly fitted or top-dose-only effect, or another doubt; inactive means no such curve, though single readings can be large; an effect the other way counts as inactive or inconclusive.

Key:
[1] = AP1 Signaling Pathway (AID 357; active means well fitted curve in either direction with a large enough effect, not every such curve was filed as active;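 further: ME-180 reporter cells stimulated with EGF at its EC50 level; on the % scale 0 is the no-effect control and ±100 the full control effect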); conditions: ME-180 (cervical carcinoma) AP-1-bla reporter, EGF-induced, beta-lactamase ratio, 5 h; at 17.2 µM (top of the series) unless noted
In short: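 Titration-series screen for positive or negative modulators of EC50 EGF-induced signaling in ME-180 cells carrying an AP-1-driven beta-lactamase reporter. After 5 hours at 37 degrees Celsius, CCF4 460nm/530nm emission ratio gave %Activity; AC50 values derived.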

[2] = NFAT Signaling Pathway (AID 444; active means well fitted curve in either direction with a large enough effect, not every such curve was filed as active;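 further: carbachol stimulus at about its EC50 of 1 µM final; on the % scale 0 is the no-effect control and ±100 the full control effect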); conditions: Jurkat NFAT-bla M1, carbachol, beta-lactamase ratio, 5 h; at 17.2 µM (top of the series) unless noted
In short: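 Jurkat cells with NFAT-driven β-lactamase reporter and co-expressed M1 receptor, stimulated with carbachol (final 1 uM, ~EC50), compound titration, 5 h at 37 °C. CCF4 loaded 1 h at RT; 460/530 nm ratio gave %activity and AC50.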

[3] = Stat Signaling Pathway (AID 446; active means well fitted curve in either direction with a large enough effect, not every such curve was filed as active;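 further: ME-180 cervical cancer cells given 40 pM IL-6 alongside compound; SIE-controlled beta-lactamase reporter measured as 460/530 nm FRET emission ratio; on the % scale 0 is the no-effect control and ±100 the full control effect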)
In short: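 Compound effects on IL-6-induced STAT reporter activity were measured in ME-180 cells. After overnight culture, cells were co-treated with 40 pM IL-6 for 5 hrs before beta-lactamase substrate loading at room temperature.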

[4] = target: Glucocorticoid receptor (Homo sapiens) (UniProt P04150); test: GR-GFP Redistribution (AID 450;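 active means compounds whose dose series gives a full or clear partial fitted curve of increased nuclear translocation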; further: potency means the concentration at half of the fitted maximal effect); conditions: U2OS GR-GFP nuclear translocation, laser cytometry, 2 h
[5] = target: Glucocorticoid receptor (Homo sapiens) (UniProt P04150); test: GR-EFC Redistribution (AID 451; calls by dose curve; further: potency means the concentration at half of the fitted maximal effect); conditions: CHO-K1 GR-EFC translocation, beta-gal luminescence, 2 h
In short: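 CHO-K1 cells expressing nuclear EA and GR-ED fragments of b-gal; compounds titrated up to 46 uM final, 2 h at 37 C. GR nuclear translocation read as complemented b-gal luminescence after 1 h RT detection.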

[6] = target: Mitogen-activated protein kinase 10 (Mus musculus) (UniProt Q61831); test: JNK3 AlphaScreen Assay (AID 530; active means well fitted curve in either direction with a large enough effect, not every such curve was filed as active;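 further: kinase came from lysate of stimulated human HepG2 cells; signal reports phosphorylation of biotinylated GST-cJun 1-79 at Ser73 with 10 µM ATP; on the % scale 0 is the no-effect control and ±100 the full control effect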)
In short: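 Activity was read by AlphaScreen after JNK3-containing HepG2 lysate (cytokine pre-activated) phosphorylated biotinylated GST-cJun with 10 uM ATP at room temperature. Phospho-Ser73 cJun antibody with Protein-A acceptor beads provided detection.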

[7] = target: 3',5'-cyclic-AMP phosphodiesterase 4B (Homo sapiens) (UniProt Q07343); test: qHTS Assay for Inhibitors of PDE-IV (AID 607; active means well fitted activation curve with a large enough effect in the main read-out, with a control signal flat, not every such curve was filed as active; further: % of control where 0% means no effect)
In short: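 ACTOne HEK293 cells carry a modified cAMP-gated CNG channel and express endogenous PDE4; plated 1000 cells/well, compounds up to 22.9 uM final. Membrane-potential dye fluorescence (ex 535/em 590) was read; parental cells received 10 uM forskolin + 100 uM RO 20-1724.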

[8] = target: Cytochrome P450 3A4 (Homo sapiens) (UniProt P08684); test: qHTS Assay for Activators of Cytochrome P450 3A4 (AID 885); further: nearly all actives have a fitted effect of over 65% in size
In short: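 CYP3A4 activity: Luciferin-PPXE O-dealkylation, 25uM substrate, 200mM KPO4, RT throughout. Read-out is luciferase luminescence; higher values reflect activation.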

[9] = target: ATP-dependent 6-phosphofructokinase (Trypanosoma brucei brucei) (UniProt O15648); test: qHTS Assay to Find Inhibitors of T. brucei phosphofructokinase: hit validation (AID 492961)
In short: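 Inhibition of parasite PFK is measured as reduced ADP formation, quantified via luciferase after ATP depletion. Assay used 0.1 mM ATP, 0.5 mM F6P, 1.25 nM enzyme, 45 min incubation.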

[10] = target: Ubiquitin carboxyl-terminal hydrolase 1 (Homo sapiens) (UniProt O94782); test: Inhibitors of USP1/UAF1: Pilot qHTS (AID 504865);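 further: rhodamine fluorescence freed from ubiquitin-rhodamine substrate followed over time; top concentration of the series differs between compounds; on the % scale 0 is the no-effect control and ±100 the full control effect; nearly all actives have a fitted effect of over 35% in size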
In short: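 Kinetic fluorescence assay: 1nM USP1/UAF1, 15 min compound preincubation, then 150nM Ub-Rho; 480/540 nm.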

[11] = target: Luciferin 4-monooxygenase (Photinus pyralis) (UniProt P08659); test: Biochemical firefly luciferase enzyme assay for NPC (AID 624030);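 further: purified P. pyralis luciferase at 10 nM with luciferin and ATP substrate; 0% = DMSO and -100% = full luciferase inhibition by PTC124 control; nearly all actives have a fitted effect of over 70% in size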
In short: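 Purified P. pyralis luciferase at 10 nM in 50 mM Tris Acetate (final), luminescence read within 5 minutes of enzyme addition to compounds. Activity normalised to PTC124 versus DMSO; concentration-response curves classed by r2, magnitude and activity.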

[12] = S16 Schwann cell viability assay (CellTiter-Glo assay) (AID 624031);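 further: native untransfected S16 rat Schwann cells; cellular ATP luminescence as a viability measure; plate controls were DMSO-treated cells for no effect and cell-free wells for full effect; nearly all actives have a fitted effect of over 70% in size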
In short: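 Cells were seeded at 500-750 per well in phenol red-free DMEM with 10% FBS and left overnight. Compounds or DMSO were pinned in, incubation ran 24 h at 37 °C/5% CO2, then CellTiter-Glo reagent was added and luminescence measured.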

[13] = S16 Schwann cell PMP22 intronic element firefly luciferase assay (AID 624032);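 further: plate controls were DMSO for no effect and PTC124 positive control mean for full effect; nearly all actives have a fitted effect of over 30% in size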
In short: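 Rat S16 Schwann cells stably carrying firefly luciferase driven by a PMP22 intronic element, in 10% FBS, treated 24 h at 37 C. ONE-Glo luminescence normalized to PTC124 control and DMSO (0%); curves classed by r2, magnitude and activity.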

[14] = S16 Schwann cell PMP22 intronic element beta-lactamase assay (AID 624044; calls by dose curve;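 further: 0% = DMSO and -100% = potassium clavulanate positive control; nearly all actives have a fitted effect of over 15% in size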); conditions: S16 rat Schwann cells, PMP22 element beta-lactamase FRET, 24 h; ratio activity, negative = inhibition: at 38.3 µM (top of the series)
In short: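 Beta-lactamase reporter under a PMP22 intronic regulatory element in stable S16 rat Schwann cells; 24 h compound exposure. 460 nm blue signal normalized between DMSO (0%) and potassium clavulanate, with 535 nm FRET tracking viability; curves classed by r2 and response.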

[15] = qHTS profiling for inhibitors of Plasmodium falciparum proliferation (AID 504749);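 further: 0% = DMSO vehicle and full inhibition = artemisinin control; nearly all actives have a fitted effect of over 60% in size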; conditions: P. falciparum in erythrocytes, SYBR Green DNA, 72 h, at 12.8 µM (top of the series)
In short: (§1)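 Each compound contacts P. falciparum-infected red blood cells for 72 h at 37 C; lysis buffer (Tris, EDTA, saponin, Triton X, SYBR Green I) is added and fluorescence measured next morning; values normalized to controls.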

[16] = test system: 3D7; test: as above; conditions: P. falciparum in erythrocytes, SYBR Green DNA, 72 h; series mostly up to 28.7 µM
In short: as §1

[17] = test system: AA1029; test: as above; conditions: P. falciparum in erythrocytes, SYBR Green DNA, 72 h; series mostly up to 28.7 µM
In short: as §1

[18] = test system: AS120; test: as above; conditions: P. falciparum in erythrocytes, SYBR Green DNA, 72 h; series mostly up to 28.7 µM
In short: as §1

[19] = test system: ATS189; test: as above; conditions: P. falciparum in erythrocytes, SYBR Green DNA, 72 h; series mostly up to 28.7 µM
In short: as §1

[20] = test system: ATS95; test: as above; conditions: P. falciparum in erythrocytes, SYBR Green DNA, 72 h; series mostly up to 28.7 µM
In short: as §1

[21] = test system: C2A; test: as above; conditions: P. falciparum in erythrocytes, SYBR Green DNA, 72 h; series mostly up to 28.7 µM
In short: as §1

[22] = test system: CP185; test: as above; conditions: P. falciparum in erythrocytes, SYBR Green DNA, 72 h; series mostly up to 28.7 µM
In short: as §1

[23] = test system: CP191; test: as above; conditions: P. falciparum in erythrocytes, SYBR Green DNA, 72 h; series mostly up to 28.7 µM
In short: as §1

[24] = test system: CP192; test: as above; conditions: P. falciparum in erythrocytes, SYBR Green DNA, 72 h; series mostly up to 28.7 µM
In short: as §1

[25] = test system: CP194; test: as above; conditions: P. falciparum in erythrocytes, SYBR Green DNA, 72 h; series mostly up to 28.7 µM
In short: as §1

[26] = test system: CP201; test: as above; conditions: P. falciparum in erythrocytes, SYBR Green DNA, 72 h; series mostly up to 28.7 µM
In short: as §1

[27] = test system: CP203; test: as above; conditions: P. falciparum in erythrocytes, SYBR Green DNA, 72 h; series mostly up to 28.7 µM
In short: as §1

[28] = test system: CP211; test: as above; conditions: P. falciparum in erythrocytes, SYBR Green DNA, 72 h; series mostly up to 28.7 µM
In short: as §1

[29] = test system: CP215; test: as above; conditions: P. falciparum in erythrocytes, SYBR Green DNA, 72 h; series mostly up to 28.7 µM
In short: as §1

[30] = test system: CP217; test: as above; conditions: P. falciparum in erythrocytes, SYBR Green DNA, 72 h; series mostly up to 28.7 µM
In short: as §1

[31] = test system: CP237; test: as above; conditions: P. falciparum in erythrocytes, SYBR Green DNA, 72 h; series mostly up to 28.7 µM
In short: as §1

[32] = test system: CP238; test: as above; conditions: P. falciparum in erythrocytes, SYBR Green DNA, 72 h; series mostly up to 28.7 µM
In short: as §1

[33] = test system: CP247; test: as above; conditions: P. falciparum in erythrocytes, SYBR Green DNA, 72 h; series mostly up to 28.7 µM
In short: as §1

[34] = test system: CP250; test: as above; conditions: P. falciparum in erythrocytes, SYBR Green DNA, 72 h; series mostly up to 28.7 µM
In short: as §1

Sequence of Glucocorticoid receptor (Homo sapiens) (P04150 whole entry, looked up, the tested form may be a part): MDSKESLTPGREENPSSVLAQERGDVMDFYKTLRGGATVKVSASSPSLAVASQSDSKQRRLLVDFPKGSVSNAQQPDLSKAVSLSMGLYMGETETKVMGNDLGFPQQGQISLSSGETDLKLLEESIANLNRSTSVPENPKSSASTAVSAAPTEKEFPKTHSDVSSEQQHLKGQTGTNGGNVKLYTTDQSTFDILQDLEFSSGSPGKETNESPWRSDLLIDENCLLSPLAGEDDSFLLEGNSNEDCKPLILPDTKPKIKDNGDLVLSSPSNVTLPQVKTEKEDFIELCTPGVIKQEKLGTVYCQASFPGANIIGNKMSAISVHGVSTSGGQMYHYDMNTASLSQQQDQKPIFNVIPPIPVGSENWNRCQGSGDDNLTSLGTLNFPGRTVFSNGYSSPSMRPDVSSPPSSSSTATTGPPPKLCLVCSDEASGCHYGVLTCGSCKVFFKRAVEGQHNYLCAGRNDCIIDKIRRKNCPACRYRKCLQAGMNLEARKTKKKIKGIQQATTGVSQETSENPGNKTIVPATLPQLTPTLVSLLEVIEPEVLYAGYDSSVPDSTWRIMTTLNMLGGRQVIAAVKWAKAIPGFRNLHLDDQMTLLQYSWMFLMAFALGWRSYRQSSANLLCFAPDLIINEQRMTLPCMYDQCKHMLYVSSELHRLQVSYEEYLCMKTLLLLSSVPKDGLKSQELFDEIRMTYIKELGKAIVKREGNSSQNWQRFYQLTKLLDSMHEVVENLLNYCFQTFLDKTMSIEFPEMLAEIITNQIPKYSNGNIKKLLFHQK
Sequence of ATP-dependent 6-phosphofructokinase (Trypanosoma brucei brucei) (O15648 whole entry, looked up): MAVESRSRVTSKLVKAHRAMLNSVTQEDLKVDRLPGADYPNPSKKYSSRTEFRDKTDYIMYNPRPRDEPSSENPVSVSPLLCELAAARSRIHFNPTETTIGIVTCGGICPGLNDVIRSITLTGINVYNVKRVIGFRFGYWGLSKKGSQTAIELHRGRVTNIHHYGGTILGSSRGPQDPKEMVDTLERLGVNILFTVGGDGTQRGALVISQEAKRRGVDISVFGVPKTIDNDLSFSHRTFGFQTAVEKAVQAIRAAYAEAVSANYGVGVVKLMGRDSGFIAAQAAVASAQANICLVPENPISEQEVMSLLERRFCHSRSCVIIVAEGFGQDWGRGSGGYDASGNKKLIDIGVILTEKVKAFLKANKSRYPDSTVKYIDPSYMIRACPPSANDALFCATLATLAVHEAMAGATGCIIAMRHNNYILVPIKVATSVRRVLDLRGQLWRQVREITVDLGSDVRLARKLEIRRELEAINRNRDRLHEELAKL
Sequence of Cytochrome P450 3A4 (Homo sapiens) (P08684 whole entry, looked up): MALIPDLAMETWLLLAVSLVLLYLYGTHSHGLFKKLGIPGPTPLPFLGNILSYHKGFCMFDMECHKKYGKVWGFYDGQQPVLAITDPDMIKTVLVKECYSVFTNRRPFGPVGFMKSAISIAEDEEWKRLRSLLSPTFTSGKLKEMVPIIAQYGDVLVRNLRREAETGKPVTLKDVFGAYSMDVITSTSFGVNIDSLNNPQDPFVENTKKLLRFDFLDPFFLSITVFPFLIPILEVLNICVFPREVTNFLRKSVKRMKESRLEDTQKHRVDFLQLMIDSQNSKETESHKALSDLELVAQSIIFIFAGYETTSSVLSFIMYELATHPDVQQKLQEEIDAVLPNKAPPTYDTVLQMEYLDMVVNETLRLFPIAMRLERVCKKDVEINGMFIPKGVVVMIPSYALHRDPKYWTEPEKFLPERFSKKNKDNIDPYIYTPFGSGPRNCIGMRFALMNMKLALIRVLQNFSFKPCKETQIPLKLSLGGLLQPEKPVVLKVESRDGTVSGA
Sequence of Luciferin 4-monooxygenase (Photinus pyralis) (P08659 whole entry, looked up): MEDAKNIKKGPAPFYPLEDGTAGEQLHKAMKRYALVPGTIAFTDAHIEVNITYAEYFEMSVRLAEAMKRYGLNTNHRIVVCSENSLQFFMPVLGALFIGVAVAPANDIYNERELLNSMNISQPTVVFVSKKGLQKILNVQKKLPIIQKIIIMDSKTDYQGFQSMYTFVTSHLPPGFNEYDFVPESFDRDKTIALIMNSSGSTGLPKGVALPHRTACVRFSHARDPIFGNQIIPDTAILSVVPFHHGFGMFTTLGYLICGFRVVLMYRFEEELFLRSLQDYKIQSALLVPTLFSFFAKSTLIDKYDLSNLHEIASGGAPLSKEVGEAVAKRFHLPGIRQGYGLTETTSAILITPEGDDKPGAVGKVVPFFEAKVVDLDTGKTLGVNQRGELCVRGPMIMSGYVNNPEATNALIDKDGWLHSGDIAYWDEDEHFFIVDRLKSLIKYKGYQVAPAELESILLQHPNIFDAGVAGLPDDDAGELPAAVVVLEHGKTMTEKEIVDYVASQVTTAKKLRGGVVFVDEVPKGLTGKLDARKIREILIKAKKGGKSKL
Sequence of Ubiquitin carboxyl-terminal hydrolase 1 (Homo sapiens) (O94782 whole entry, looked up): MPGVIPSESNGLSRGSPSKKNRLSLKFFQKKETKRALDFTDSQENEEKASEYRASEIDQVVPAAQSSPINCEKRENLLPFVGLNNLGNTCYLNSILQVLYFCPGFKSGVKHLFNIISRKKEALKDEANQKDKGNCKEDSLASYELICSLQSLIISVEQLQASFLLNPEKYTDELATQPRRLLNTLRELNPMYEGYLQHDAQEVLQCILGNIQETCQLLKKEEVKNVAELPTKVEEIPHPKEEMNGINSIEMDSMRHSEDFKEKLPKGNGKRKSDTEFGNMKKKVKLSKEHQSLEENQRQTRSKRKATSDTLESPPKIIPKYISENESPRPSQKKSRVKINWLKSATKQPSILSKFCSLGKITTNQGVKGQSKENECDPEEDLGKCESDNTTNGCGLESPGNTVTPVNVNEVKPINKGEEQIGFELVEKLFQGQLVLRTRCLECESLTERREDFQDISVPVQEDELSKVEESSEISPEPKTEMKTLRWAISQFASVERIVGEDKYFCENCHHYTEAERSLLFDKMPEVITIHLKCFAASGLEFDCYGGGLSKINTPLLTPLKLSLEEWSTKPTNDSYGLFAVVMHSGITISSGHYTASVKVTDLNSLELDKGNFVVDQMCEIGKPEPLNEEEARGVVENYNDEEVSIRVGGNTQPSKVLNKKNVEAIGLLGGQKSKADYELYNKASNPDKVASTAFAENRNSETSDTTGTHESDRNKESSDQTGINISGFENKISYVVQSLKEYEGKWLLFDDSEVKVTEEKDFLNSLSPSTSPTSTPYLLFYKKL
Sequence of 3',5'-cyclic-AMP phosphodiesterase 4B (Homo sapiens) (Q07343 whole entry, looked up): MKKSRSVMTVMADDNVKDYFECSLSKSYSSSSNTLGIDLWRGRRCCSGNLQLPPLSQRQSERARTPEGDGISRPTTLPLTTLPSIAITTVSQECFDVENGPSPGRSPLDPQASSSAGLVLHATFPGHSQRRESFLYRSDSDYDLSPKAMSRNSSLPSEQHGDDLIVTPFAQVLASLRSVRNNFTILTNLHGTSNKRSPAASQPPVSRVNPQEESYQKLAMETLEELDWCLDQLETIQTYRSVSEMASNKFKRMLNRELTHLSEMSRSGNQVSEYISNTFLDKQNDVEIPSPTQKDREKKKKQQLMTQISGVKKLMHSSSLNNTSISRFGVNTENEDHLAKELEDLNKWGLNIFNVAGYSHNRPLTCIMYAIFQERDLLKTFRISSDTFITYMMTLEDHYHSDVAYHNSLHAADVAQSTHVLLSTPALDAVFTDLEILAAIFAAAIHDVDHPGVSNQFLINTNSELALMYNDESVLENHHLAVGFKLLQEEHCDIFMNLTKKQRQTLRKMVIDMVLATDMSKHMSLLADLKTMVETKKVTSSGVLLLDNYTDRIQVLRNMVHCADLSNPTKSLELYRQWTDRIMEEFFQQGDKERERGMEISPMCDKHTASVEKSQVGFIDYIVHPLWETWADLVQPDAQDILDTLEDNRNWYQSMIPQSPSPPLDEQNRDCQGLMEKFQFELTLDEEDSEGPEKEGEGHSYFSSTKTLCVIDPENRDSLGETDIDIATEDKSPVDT

CCOC(=O)c1cncn1[C@@H](C)c1ccccc1
inactive: activity change, negative = inhibition [1] 9.06% | activity change, negative = inhibition [2] -21.8% | outcome [3] | Potency [4] > 20.6 µM | Potency [5] > 20.6 µM | outcome [6] | outcome [7] | Potency [8] | outcome [9] | Potency [10] | Potency [11] | Potency [12] | Potency [13] | Potency [14] | activity, negative = inhibition ([15]; parasite line A) -15.7% | activity, negative = inhibition ([15]; parasite line B) -15.4% | Potency [16] | Potency [17] | Potency [18] | Potency [19] | Potency [20] | Potency [21] | Potency [22] | Potency [23] | Potency [24] | Potency [25] | Potency [26] | Potency [27] | Potency [28] | Potency [29] | Potency [30] | Potency [31] | Potency [32] | Potency [33] | Potency [34]
